Assay results taken from PubChem BioAssay (Tox21).
Records with an inconclusive call do not appear. A number with no mark means an inactive call. Calls come from the whole dose curve; as a rule, active = well fitted cell-killing curve with a large enough effect in the repeat runs; inconclusive = weak or mixed curves; inactive = no such curve, though single readings can be large or run the other way.

test: qHTS assay to identify small molecule agonists of the peroxisome proliferator-activated receptor delta (PPARd) signaling pathway - cell viability counter screen (AID 743211); conditions: PPARd-bla HEK293H viability, CellTiter-Glo luminescence, 17 h; series mostly up to 62.6 µM; activity change, negative = cytotoxicity: at the top concentration; note: nearly all actives have a fitted effect of over 55% in size
Source text: U.S. Tox21 Program National Center for Advancing Translational Sciences [NCATS] NIH Chemical Genomics Center [NCGC] U.S. Environmental Protection Agency [EPA] National Institutes of Environmental Health Sciences [NIEHS] National Toxicology Program [NTP] U.S. Food and Drug Administration [FDA] Tox21 Assay Overview: The peroxisome proliferator-activated receptors (PPARs) are lipid-activated transcription factors of the nuclear receptor superfamily with three distinct subtypes namely PPAR alpha, PPAR delta (PPARd) and PPAR gamma. All these subtypes heterodimerizes with Retinoid X receptor (RXR) and have different physiological functions. […] To identify the compounds that activate PPAR-delta signaling, GeneBLAzer PPAR delta UAS-bla HEK293H cell line (Invitrogen, Carlsbad, CA, USA) containing a beta-lactamase reporter gene under the control of an Upstream Activator Sequence (UAS) was used to screen the Tox21 compound library. The cytotoxicity of the Tox21 compound library against the PPARd-bla cell line was tested in parallel by measuring the cell viability using CellTiter-Glo assay (Promega, Madison, WI) in the same wells.
Tox21 Assay Protocol Summary: PPARd-bla cells were dispensed at 3000 cells/6uL/well in 1536-well black wall/clear bottom plates using a Multidrop Combi (Thermo Fisher Scientific, Waltham, MA) dispenser. After the assay plates were incubated at 37 C and 5% CO2 for 5 h, 23 nL of compounds dissolved in DMSO, positive controls or DMSO only was transferred to the assay plate by a Pintool station (Kalypsys, San Diego, CA). The assay plates were incubated at 37C for 17 h. After 1 uL of LiveBLAzerTM B/G FRET substrate was added using a Bioraptr Flying Reagent Dispenser (FRD) workstation (Beckman Coulter, Indianapolis, IN, USA), the plates were incubated at room temperature for 2 h, and fluorescence intensity was measured by an Envision plate reader (PerkinElmer, Shelton, CT). For cell viability readout that measures cytotoxicity, 3 ul/well of CellTiter-Glo reagent was added into the assay plates using a Bioraptr FRD. After 30 min incubation at room temperature, the luminescence intensity in the plates was measured using a ViewLux plate reader (PerkinElmer).
% is set by controls: 0 for no effect and ±100 for the full control effect.

In order of falling “activity change, negative = cytotoxicity” value:
1. c1ccc2c(c1)ccc1c3ccccc3ccc21  24.6%
2. CC(=O)Nc1ccc(S(=O)(=O)Cl)cc1  10.9%
3. Cc1ccc2c(c1)OCC(=O)CO2  9.31%
4. Nc1ncnc(Nc2ccccc2)n1  9.31%
5. CC1(C)S[C@@H]2[C@H](N=CN3CCCCCC3)C(=O)N2[C@H]1C(=O)O  6.99%
6. CC(CC=O)CCCC(C)(C)O (stereo not given)  5.79%
7. OCCN(CCO)c1cccc(Cl)c1  5.29%
8. CCOCCOC(=O)/C=C/c1ccc(OC)cc1  5.17%
9. COc1nccnc1NS(=O)(=O)c1ccc(N)cc1  4.66%
10. Cc1[nH]cnc1-c1ccc(Cl)cc1  4.46%
11. CCOC(=O)c1ncn2c1CN(C)C(=O)c1cc(F)ccc1-2  3.15%
12. CCOc1cc(NC(C)=O)ccc1C(=O)OC  2.46%
13. C=C(C)C(=O)OCc1ccccc1  1.99%
14. CC(C(=O)O)c1ccc2c(c1)CC(=O)c1ccccc1S2 (stereo not given)  1.89%
15. CC(C)(C)c1n[nH]c(=S)n(N)c1=O  1.23%
16. CC(C)(C)NC(N)=O  1.17%
17. C=C(C)C(=O)OCC(C)(C)COC(=O)C(=C)C  0.649%
18. CCN1CCc2nc(N)oc2CC1  0.374%
19. OCCCCC(O)CO (stereo not given)  0.295%
20. O=C(OCC(COC(=O)c1cccnc1)(COC(=O)c1cccnc1)COC(=O)c1cccnc1)c1cccnc1  0.0482%
21. CC(=O)c1ccc2c(c1)Cc1ccccc1-2  0.0163%
22. O=C(CS(=O)Cc1ccco1)NC/C=C\COc1cc(CN2CCCCC2)ccn1 (stereo not given)  -0.0252%
23. COc1ccc(S(=O)(=O)N2c3ccc(Cl)cc3[C@@](O)(c3ccccc3Cl)[C@H]2C(=O)N2CCC[C@@H]2C(N)=O)cc1OC  -0.291%
24. CC(C)N(c1ccccc1)C(C)C  -0.335%
25. CCCCCOC(=O)CCC  -0.835%
26. CC(C)NCC(O)COc1cccc2[nH]ccc12 (stereo not given)  -0.885%
27. CN1C(C)(C)CCCC1(C)C  -1.99%
28. N[C@@H](CCC(=O)Nc1ccc([N+](=O)[O-])cc1)C(=O)O  -2.07%
29. Cc1ccsc1/C=C/C1=NCCCN1C  -2.26%
30. CC(C)CCCC(C)(C)O  -2.64%
31. C[C@@H]1O[C@@H](O[C@@H]2[C@@H](O)[C@H](OCCc3ccc(O)c(O)c3)O[C@H](CO[C@@H]3O[C@H](CO)[C@@H](O)[C@H](O)[C@H]3O)[C@H]2OC(=O)/C=C/c2ccc(O)c(O)c2)[C@H](O)[C@H](O)[C@H]1O  -4.55%
32. COc1ccc2c(c1)C(=O)N(CCc1ccc(S(=O)(=O)NC(=O)NC3CCCCC3)cc1)C(=O)C2(C)C  -7.91%
33. Cc1cccc2nccnc12  -8.31%
34. CCCCCCOc1ccccc1C(N)=O  -9.53%
35. CCOC(=O)c1ccc(OC(=O)CCCCCN=C(N)N)cc1  -9.78%
36. CCCCNc1ccc(C(=O)OCCN(C)C)cc1  -10.4%
37. CCC(CC)CO  -11.8%
38. O=S(=O)(O)c1ccc2cc(O)c(S(=O)(=O)O)cc2c1  -12.2%

In order of falling “activity change, negative = cytotoxicity” value:
1. Nc1cccc(O)c1  -0.471% [at 81.1 µM]
2. C=Cc1ccccn1  -4.04% [at 81.1 µM]
